Data as given in the supplement of paper PMC11732987, “Enantioselective OTUD7B fragment discovery through chemoproteomics screening and high-throughput optimisation” (Communications Chemistry, 2025).

Experiments:
Experiment in all cases: log2 ratio of Biotin-Ahx-Ub-VS probe labelling (compound/DMSO); higher = less target engagement, active = hit call of the paper (q ≤ 0.05, log2 ratio ≤ -1)
Settings in all cases: treatment time: 3 h
[1] = compound: CCC1N(CCc2sccc12)C(=O)CCl
Outline: (§1)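 DUBs in HEK293T lysate were labelled with Biotin-Ahx-Ub-VS (0.5 µM final, 1 h) after a 3 h treatment with compound at 50 or 200 µM or with DMSO, done in triplicate on 495 µg of lysate per sample. NeutrAvidin-enriched proteins were digested with LysC and trypsin and run by diaPASEF LC-MS/MS. Median-normalised label-free quantities gave average base-two log ratios of compound to DMSO by unpaired t-test, restricted to proteins with at least 2 unique peptides.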

[2] = compound: CN1c2ccccc2C(CS1(=O)=O)NC(=O)CCl
Outline: as §1

[3] = compound: Cl.ClCC(=O)N1CCc2ncncc2C1
Outline: as §1

[4] = compound: Cl.Cn1ncc2C(CCCc12)NC(=O)CCl
Outline: as §1

[5] = compound: ClCC(=O)NC1CCOc2ccccc12
Outline: as §1

[6] = compound: ClCC(=O)NC1CCCc2ccccc12
Outline: (§2)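 The values are mean compound-versus-vehicle ratios derived by unpaired t-test. For 3 h, triplicate HEK293T lysate samples (495 µg each) were treated with compound at a series of concentrations or with vehicle, after which Biotin-Ahx-Ub-VS was added to 0.5 µM final for 1 h. Labelled deubiquitinases were enriched with NeutrAvidin, digested with LysC and trypsin, and analysed by diaPASEF LC-MS/MS. Ratios are log2 values from global-median-normalised Spectronaut label-free quantities, using proteins with two or more unique peptides.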

[7] = compound: ClCC(=O)N[C@@H]1CCCc2ccccc12
Outline: as §2

[8] = compound: ClCC(=O)N[C@H]1CCCc2ccccc12
Outline: as §2

[9] = compound: CCC1N(CCc2cc(OC)c(Cl)cc12)C(=O)CCl
Outline: as §1

[10] = compound: CCCC1N(CCc2cc(OC)c(OC)cc12)C(=O)CCl
Outline: as §1

Measured: log2 ratio of Biotin-Ahx-Ub-VS probe labelling

USP12 (UniProt O75317)
Chain of UniProt O75317 (O75317 whole entry): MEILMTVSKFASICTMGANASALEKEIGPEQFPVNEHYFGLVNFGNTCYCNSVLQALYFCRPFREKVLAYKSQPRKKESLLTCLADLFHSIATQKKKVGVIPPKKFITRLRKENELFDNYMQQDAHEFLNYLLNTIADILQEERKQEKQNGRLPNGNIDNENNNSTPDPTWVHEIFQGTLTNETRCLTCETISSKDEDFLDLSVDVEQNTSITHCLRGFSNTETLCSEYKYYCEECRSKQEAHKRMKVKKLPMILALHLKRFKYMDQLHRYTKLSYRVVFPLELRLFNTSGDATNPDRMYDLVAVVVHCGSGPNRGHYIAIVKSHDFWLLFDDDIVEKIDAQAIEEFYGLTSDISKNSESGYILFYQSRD
inactive: [1]; compound concentration: 50uM -0.336 | [1]; compound concentration: 200uM -0.364 | [2]; compound concentration: 50uM -0.67 | [2]; compound concentration: 200uM -0.285 | [3]; compound concentration: 50uM -0.414 | [3]; compound concentration: 200uM 0.0587 | [4]; compound concentration: 50uM 0.232 | [4]; compound concentration: 200uM 0.133 | [5]; compound concentration: 50uM -0.0656 | [5]; compound concentration: 200uM -0.128 | [6]; compound concentration: 0.78uM -0.261 | [6]; compound concentration: 1.56uM -0.455 | [6]; compound concentration: 3.13uM -0.802 | [6]; compound concentration: 6.25uM -0.549 | [6]; compound concentration: 12.5uM -0.298 | [6]; compound concentration: 25uM -0.852 | [6]; compound concentration: 50uM -0.524 | [6]; compound concentration: 100uM -0.285 | [6]; compound concentration: 200uM -0.69 | [7]; compound concentration: 0.78uM -0.131 | [7]; compound concentration: 1.56uM 0.0424 | [7]; compound concentration: 3.13uM 0.272 | [7]; compound concentration: 6.25uM 0.0447 | [7]; compound concentration: 12.5uM -0.0347 | [7]; compound concentration: 25uM -0.263 | [7]; compound concentration: 50uM -0.715 | [7]; compound concentration: 100uM -0.0609 | [7]; compound concentration: 200uM -0.175 | [8]; compound concentration: 0.78uM -0.247 | [8]; compound concentration: 1.56uM -0.665 | [8]; compound concentration: 3.13uM 0.0603 | [8]; compound concentration: 6.25uM 0.103 | [8]; compound concentration: 12.5uM -0.0251 | [8]; compound concentration: 25uM -0.184 | [8]; compound concentration: 50uM -0.474 | [8]; compound concentration: 100uM -0.242 | [8]; compound concentration: 200uM -0.748 | [9]; compound concentration: 50uM -0.0261 | [9]; compound concentration: 200uM -0.904 | [10]; compound concentration: 50uM -0.303 | [10]; compound concentration: 200uM -0.368

USP42 (UniProt Q9H9J4)
Chain of UniProt Q9H9J4 (Q9H9J4 whole entry): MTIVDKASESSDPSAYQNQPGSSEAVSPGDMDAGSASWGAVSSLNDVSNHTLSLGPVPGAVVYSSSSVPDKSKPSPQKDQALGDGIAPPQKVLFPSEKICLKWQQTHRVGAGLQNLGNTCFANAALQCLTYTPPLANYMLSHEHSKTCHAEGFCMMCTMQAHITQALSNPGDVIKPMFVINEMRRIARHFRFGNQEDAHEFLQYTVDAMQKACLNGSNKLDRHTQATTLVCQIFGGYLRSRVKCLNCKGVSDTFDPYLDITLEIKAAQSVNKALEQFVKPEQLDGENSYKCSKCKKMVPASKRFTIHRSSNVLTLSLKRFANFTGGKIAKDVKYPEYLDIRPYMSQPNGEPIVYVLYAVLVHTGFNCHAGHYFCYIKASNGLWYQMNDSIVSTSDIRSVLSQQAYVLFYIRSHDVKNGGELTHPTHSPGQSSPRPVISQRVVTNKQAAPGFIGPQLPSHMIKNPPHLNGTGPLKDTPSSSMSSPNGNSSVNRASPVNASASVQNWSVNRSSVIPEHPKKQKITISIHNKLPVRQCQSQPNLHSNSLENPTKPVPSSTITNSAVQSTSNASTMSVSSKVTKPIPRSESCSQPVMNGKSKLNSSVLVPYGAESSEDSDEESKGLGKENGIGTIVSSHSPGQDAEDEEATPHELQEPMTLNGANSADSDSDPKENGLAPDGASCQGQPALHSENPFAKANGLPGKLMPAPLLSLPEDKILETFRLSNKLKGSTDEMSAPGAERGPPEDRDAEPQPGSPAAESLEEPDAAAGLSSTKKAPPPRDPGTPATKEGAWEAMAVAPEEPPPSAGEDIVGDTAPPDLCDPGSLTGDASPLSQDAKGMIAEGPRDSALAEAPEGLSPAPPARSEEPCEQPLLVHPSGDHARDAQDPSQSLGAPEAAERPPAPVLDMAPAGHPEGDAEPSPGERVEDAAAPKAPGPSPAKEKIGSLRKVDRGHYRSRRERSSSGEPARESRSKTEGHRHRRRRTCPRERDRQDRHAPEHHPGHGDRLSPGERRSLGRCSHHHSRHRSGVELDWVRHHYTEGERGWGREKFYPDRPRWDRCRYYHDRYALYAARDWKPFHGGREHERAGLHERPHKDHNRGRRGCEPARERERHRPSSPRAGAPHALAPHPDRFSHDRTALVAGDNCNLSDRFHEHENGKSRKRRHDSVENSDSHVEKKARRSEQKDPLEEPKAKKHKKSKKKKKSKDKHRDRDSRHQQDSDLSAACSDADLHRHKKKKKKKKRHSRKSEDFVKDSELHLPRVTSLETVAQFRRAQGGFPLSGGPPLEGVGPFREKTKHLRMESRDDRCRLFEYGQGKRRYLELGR
inactive: [1]; compound concentration: 50uM 0.0875 | [1]; compound concentration: 200uM 0.424 | [2]; compound concentration: 50uM 0.125 | [2]; compound concentration: 200uM 0.131 | [3]; compound concentration: 50uM 0.0642 | [3]; compound concentration: 200uM 0.249 | [4]; compound concentration: 50uM -0.167 | [4]; compound concentration: 200uM 0.115 | [5]; compound concentration: 50uM -0.093 | [5]; compound concentration: 200uM 0.371 | [6]; compound concentration: 0.78uM -0.0166 | [6]; compound concentration: 1.56uM -0.0953 | [6]; compound concentration: 3.13uM -0.0821 | [6]; compound concentration: 6.25uM -0.0491 | [6]; compound concentration: 12.5uM -0.106 | [6]; compound concentration: 25uM -0.0142 | [6]; compound concentration: 50uM -0.0733 | [6]; compound concentration: 100uM 0.00602 | [6]; compound concentration: 200uM -0.207 | [7]; compound concentration: 0.78uM 0.0511 | [7]; compound concentration: 1.56uM 0.0688 | [7]; compound concentration: 3.13uM 0.0123 | [7]; compound concentration: 6.25uM 0.154 | [7]; compound concentration: 12.5uM -0.0261 | [7]; compound concentration: 25uM 0.0226 | [7]; compound concentration: 50uM -0.157 | [7]; compound concentration: 100uM 0.109 | [7]; compound concentration: 200uM 0.00814 | [8]; compound concentration: 0.78uM -0.186 | [8]; compound concentration: 1.56uM -0.0565 | [8]; compound concentration: 3.13uM -0.196 | [8]; compound concentration: 6.25uM -0.273 | [8]; compound concentration: 12.5uM -0.0469 | [8]; compound concentration: 25uM 0.0215 | [8]; compound concentration: 50uM -0.0548 | [8]; compound concentration: 100uM 0.132 | [8]; compound concentration: 200uM -0.0982 | [9]; compound concentration: 50uM -0.199 | [9]; compound concentration: 200uM 0.281 | [10]; compound concentration: 50uM -0.0757 | [10]; compound concentration: 200uM 0.0626
